In all, about 52,000 compounds went through this assay and about 1,700 (3.3%) were called active. The entries come from a sample that favours actives as a whole. Values without a mark were called inactive. Cut-off read from the data, not from the text of the source: active = survival mostly below about 52% (no sharp cut-off); inactive = mostly above about 56%.
Test system: Wild type
Experiment: S. aureus survival, RN4220 and DeltatarO strains – OD600, teichoic acid synthesis inhibitors, primary screen (AID 463173)
Details: S. aureus RN4220 wild type/DeltatarO growth, OD600, 18 h, active compounds read low, screened at 18.75 µg/mL (by protocol)

SMILES	survival
Cc1ccc(NS(=O)(=O)c2ccc3[nH]c4c(c3c2)CCCCCC4)cc1Cl	71%
CCCCCSc1nc2sc3c(c2c(=O)n1-c1ccc(OC)cc1)CCN(C(C)=O)C3	-21% (active)
O=C(NCc1ccccn1)c1cc2n(n1)C(C(F)(F)F)CC(c1ccco1)N2 (stereo not given)	108%
Cc1cccc(C(=O)Nc2nnc(S(=O)(=O)N3c4ccccc4CC3C)s2)c1 (stereo not given)	21%
O=c1cc2nc(-c3ccccc3)nc(SCc3cccc(Br)c3)n2[nH]1	73%
COc1ccc(CCNC(=O)C(=O)NCC(c2ccc3c(c2)OCO3)N2CCOCC2)cc1OC (stereo not given)	73%
COc1c(C)cccc1C(=O)Nc1cccc2ccc(C)nc12	-14% (active)
Cc1ccc(NC(=O)CCC(=O)N2Cc3ccccc3Oc3ncccc32)cc1Cl	82%
CC(=O)Nc1ccc(NC(=O)CCNS(=O)(=O)c2cccc3nsnc23)cc1	89%
CCCOc1ccccc1Cn1c(=O)sc2ccccc21	-5% (active)
COc1cccc(/C=N/NC(=O)CSCc2ccccc2)c1O	108%
OCCNc1nc(-c2cccnc2)nc2ccccc12	119%
CC(C)/C=N/NC(=O)c1ccc2c(c1)NC(=O)C(C)(C)O2	108%
CN(C)C(=O)c1ccc(N(C)S(=O)(=O)c2ccccc2)cc1	113%
O=C(CSc1nnc(-c2ccccc2)o1)N1CCCc2ccccc21	68%
CCN(CC)C(=O)c1sc(NC(=O)C2c3ccccc3Oc3ccccc32)c(C(=O)OC(C)C)c1C	8% (active)
Cc1cc(C)cc(NC(=O)Cn2c(-c3cncs3)nc3ccccc32)c1	63%
O=C(Nc1cc(F)ccc1F)c1ccc(CN2CC(=O)N3CCCCC3C2=O)cc1 (stereo not given)	76%
CCc1cccc(NC(=O)C(Cc2ccccc2)n2cccc2)c1 (stereo not given)	12% (active)
CC(C)c1ccc(C2=CC(c3cccc(Cl)c3)n3c(nc4ccccc43)N2)cc1 (stereo not given)	60%
Cc1ccc(-n2ncc3c(NCc4ccccc4)ncnc32)cc1C	67%
O=C(c1cc(-c2cccc(Cl)c2)on1)N1CCN(c2ccccc2)CC1	4% (active)
COc1cc(Cl)c(C)cc1NC(=O)c1cc2ccc3cccnc3c2[nH]1	73%

SMILES	survival
Cc1cccc(CCn2c(=O)c3ccccc3n(Cc3cccc(F)c3)c2=O)c1	82%
Cc1ccc(-c2nc(NC(=O)CSc3ccc4ccccc4n3)ns2)cc1	83%
Cc1c(C(=O)Nc2ccc(F)c(Cl)c2)oc2ccc(S(=O)(=O)N(C)C3CCCCC3)cc12	99%
Cc1ccc(S(=O)(=O)N2Cc3ccccc3CC2C(=O)N(C)C)cc1 (stereo not given)	102%
COC(=O)C1=C(C)N(C(C)C)C(=O)C1(NC(=O)c1ccc(C(C)(C)C)cc1)C(F)(F)F (stereo not given)	65%
Cc1cc(C(=O)c2cccs2)c(N)s1	90%
NC(=O)C1CCN(C(=O)CSc2nc(O)cc(=O)[nH]2)CC1	97%
O=C(NCc1ccccc1)c1cc(Sc2cccc(Cl)c2)nc2ccccc12	78%
CC(=O)c1ccc(NC(=O)c2cccc(NC(=O)N3CCSc4ncccc43)c2)cc1	55%
COc1cccc(C(=O)N(Cc2nc(-c3ccc(Cl)cc3)no2)C(C)C)c1OC	46%
COc1ccc(C(=O)N(Cc2ccc(N(C)C)cc2)Cc2ccco2)cc1Cl	81%
Cc1ccc2ncc(C(=O)NCc3ccccc3Cl)c(=O)n2c1	93%
CCN(CC)c1cc(C)c2cc(NC(=O)/C=C/c3ccc(C)cc3)ccc2n1	68%
CCCN1CCN(c2ncnc3sc(C(=O)Nc4ccc(N(CC)CC)cc4C)c(C)c23)CC1	128%
COC(=O)c1cc2c(ccn2-c2ccc(F)cc2)n1Cc1ccccc1	88%
Cc1nc2c(C(=O)NCCc3ccc(Cl)cc3)c[nH]n2c(=O)c1Cc1ccccc1F	-11% (active)
CCCC(=O)Nc1cccc(-c2cn3c(C)csc3n2)c1	-6% (active)
Cc1ccccc1Cn1cnc2ccccc21	116%
CCOc1ccc(C(=O)c2cn(Cc3ccccc3OC)c3cc4c(cc3c2=O)OCCO4)cc1	80%
COC(=O)c1sc(-c2ccccc2)cc1NC(=O)c1cccc(Cl)c1	38%
CCCCNC(=O)C1CCN(c2nc3ccccc3nc2C(F)(F)F)CC1	82%
COc1cccc(Cn2c(SCC(=O)N(C)c3ccccc3)nc3ccccc32)c1	-6% (active)
COc1cc(OC)c(OC)cc1CN1CCc2nc(N3CCN(C)CC3)ncc2C1	82%

SMILES	survival
CCOc1ccc(CCNC(c2cccc(Cl)c2)c2nnc(-c3ccccc3)o2)cc1OCC (stereo not given)	89%
Cc1cccc(C)c1OCCn1c(C2CC(=O)N(c3cccc(Cl)c3)C2)nc2ccccc21 (stereo not given)	84%
Cc1c(C(=O)O)oc2c1-c1nn(Cc3ccc(Cl)cc3)cc1CC2	77%
Cc1ccc(CCNC(=O)Cn2c(-c3cccs3)cc3ccccc32)cc1	119%
O=C(Nc1ccccc1)Nc1nnc(SCC(=O)N2CCCCC2)s1	131%
O=C(CSc1nc2cc(C(=O)NC3CCCC3)ccc2c(=O)n1CC1CCCO1)c1cccc(Cl)c1 (stereo not given)	-3% (active)
Cc1ccc(C(=O)Nc2nc(-c3nnn(-c4cccc(C(F)(F)F)c4)c3C)ns2)cc1	75%
CCOCCCn1c(SCC(=O)NCCCOC)nc2c(sc3ccccc32)c1=O	134%
COc1cc(C(=O)Nc2ccc3nc(SCc4ccc(C)cc4)sc3c2)cc(OC)c1OC	113%
O=C(Nc1nnc(S(=O)(=O)N2CCCc3ccccc32)s1)c1cccc(Cl)c1	6% (active)
CC(C)c1ccc2oc(-c3cc(NC(=O)c4cccs4)ccc3Cl)nc2c1	7% (active)
CCc1c(C)nc2nncn2c1Nc1ccc(C)c(F)c1	83%
CCOc1ccc(-c2c(C)nn3c(C)c(C(=O)Nc4ccccc4C(=O)OC)cnc23)cc1OCC	-6% (active)
CCOc1ccc(NC(=O)c2oc3ccccc3c2NC(=O)C(C)Oc2ccccc2)cc1 (stereo not given)	94%
COc1nc(-c2ccccc2)ccc1-c1noc(C(C)C)n1	88%
Cc1oc2c(c(C)cc3oc(=O)c(CC(=O)NCCc4ccccc4)c(C)c32)c1C	112%
COc1ccc(NC(=O)CCc2c(C)nc3c(-c4ccc(F)cc4)c(C)nn3c2C)c(OC)c1	78%
CCc1c(CN2CCN(c3cccc(C)c3)C(C)C2)csc1C (stereo not given)	94%
O=C(CSc1nc2c([nH]c3ccccc32)c(=O)n1-c1ccccc1)Nc1ccc2c(c1)OCCO2	87%
O=c1cc(-c2ccc(F)cc2)nc(SCc2nc(-c3ccc(Cl)cc3)no2)[nH]1	88%
CCN1CCN(C(c2ccc(F)cc2)c2sc3nc(-c4ccco4)nn3c2O)CC1 (stereo not given)	131%
CC(=O)c1ccc(OC(=O)c2c(-c3ccccc3Cl)noc2C)cc1	56%
COc1cc(Cl)c(C)cc1Nc1nc2ccccc2n2cnnc12	127%

SMILES	survival
COc1ccc(-c2c3c(=O)n(C)c(=O)n(C)c3c3n2-c2ccccc2NC3c2ccc(OC)cc2)cc1 (stereo not given)	8% (active)
COc1ccc(C)cc1NC(=O)N(C(C)C)C1CCN(C(C)=O)CC1	85%
COc1cc(C(c2nnnn2Cc2ccco2)N2CCN(C3CCCC3)CC2)cc(OC)c1OC (stereo not given)	107%
COc1ccccc1C(=O)Nc1ccccc1C(=O)OCc1cc(=O)n2c(C)csc2n1	131%
CCOC(=O)c1cc(-c2ccccc2)nn1Cc1ccccc1	2% (active)
COc1cccc(NC(=O)c2cnc(SCC(=O)N3CCCc4ccccc43)n(C)c2=O)c1	54%
CCOC(=O)CSc1nc2ccc(NC(=O)c3cccc(F)c3)cc2s1	87%
CCCc1ccc(OCC(=O)Nc2sc3c(c2C(=O)OC)CCCCC3)cc1	43%
CCCCn1c(COc2cccc(OC)c2)nc2ccccc21	88%
Cc1ccc(C(=O)N2CCN(c3cccc(Cl)c3)CC2)cc1-n1c(C)nc2cccnc21	84%
Cc1c(-c2cccc(NC(=O)Cc3ccccc3)c2)nc2ncccn12	73%
CCSc1nc2ccc(C)cc2cc1C#N	111%
CCC(=O)N1CCc2cc(Br)cc(S(=O)(=O)N3CCCC(C(=O)Nc4ccc(C(C)C)cc4)C3)c21 (stereo not given)	106%
Cc1ccc(S(=O)(=O)c2nc(-c3ccccc3)oc2N2CCN(c3ccccc3)CC2)cc1	86%
O=C(c1ccc2c(Cl)c3c(nc2c1)CCCC3)N1CCN(c2cccc(Cl)c2)CC1	62%
Cc1ccc(Nc2nc3nonc3n3cnnc23)cc1Cl	88%
Cc1cc(Cl)ccc1NS(=O)(=O)c1c(C(=O)N2CCC(C)CC2)c(C)n(C)c1C	14% (active)
O=C(NCC(c1ccc2c(c1)OCO2)N1CCN(c2ccc(F)cc2)CC1)c1cccc([N+](=O)[O-])c1 (stereo not given)	83%
COc1ccc(-n2ncc3c(NCCCOC(C)C)ncnc32)cc1	-2% (active)
O=C(Nc1c(C(=O)N2CCN(c3ccccc3)CC2)oc2ccccc12)c1ccco1	10% (active)
CCN1CCN(CCCNC(=O)Cn2c(-c3cccs3)cc3cc(F)ccc32)CC1	126%

Source: PubChem BioAssay AID463173 (ICCB-Longwood Screening Facility, Harvard Medical School, 2010)
